Assay results: the supplement of paper PMC7801607

Assays:
[1] = test system: CHO; test: % viability of CHO cells (MTT); higher = less toxic; conditions: 48 h
Summary of the method: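 For 48 h, attached CHO cells (10^6 cells/well, 200 µL, seeded the night before) were kept in fresh medium carrying compound at 2 or 20 µM. A colorimetric tetrazolium (MTT) assay then gave survival as percent viability versus untreated cells.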

[2] = test system: HepG2-A16-CD81; test: % inhibition of HepG2 viability (CellTiter-Glo); higher = more toxic; conditions: 5 µM
[3] = test system: Plasmodium falciparum NF54 stage IV/V gametocytes; test: % inhibition of gametocyte viability (PrestoBlue); higher = more inhibition; conditions: 48 h
Summary of the method: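 Stage IV/V NF54 gametocytes at 2% gametocytaemia and 5% haematocrit (100 µL/well) were treated with compound at 1 or 5 µM and incubated for 48 h at 37 °C under stationary, hypoxic conditions. PrestoBlue (10 µL) was then added for 2 h, and fluorescence at 612 nm was read on 70 µL of transferred supernatant. Percent inhibition of gametocyte viability was normalised to vehicle and kill controls within one run.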

[4] = test system: Plasmodium falciparum NF54 asexual blood stage; test: % inhibition of asexual blood stage proliferation (pLDH); higher = more inhibition; conditions: 72 h
Summary of the method: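 Plasmodium falciparum NF54 ring-stage cultures (1% haematocrit, 2% parasitaemia) were incubated with compound at 2 or 20 µM for 72 h at 37 °C under 4% CO2, 3% O2 and 93% N2. Survival was read at 620 nm with the parasite lactate dehydrogenase assay. Results were reported as percent inhibition of asexual proliferation relative to controls.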

[5] = test system: Plasmodium falciparum NF54 stage IV/V gametocytes; test: % inhibition of gametocyte viability (ATP bioluminescence); higher = more inhibition; conditions: 24 h
Summary of the method: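 Stage IV/V NF54 gametocytes from density gradients (30,000 per well, 96-well plates) were incubated with compound at 1 or 5 µM for 24 h at 37 °C. A single run supplied percent inhibition of gametocyte viability, based on ATP measured with Promega BacTiter Glo and normalised to control wells.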

[6] = test system: Plasmodium falciparum NF54 stage IV/V gametocytes; test: % inhibition of gametocyte viability (luciferase reporter); higher = more inhibition; conditions: 48 h
Summary of the method: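 Percent inhibition was normalised to controls from a single run. Stage IV/V gametocytes of the NF54-Pfs16-GFP-Luc line, at 2% gametocytaemia and 2% haematocrit, were exposed to compound at 1 or 5 µM for 48 h at 37 °C under stationary, hypoxic conditions. Luminescence was then read from 30 µL lysate mixed with 30 µL Promega luciferin substrate on a GloMax-Multi+ reader with 10 s integration.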

[7] = test system: Plasmodium berghei ANKA liver stage in HepG2-A16-CD81; test: % inhibition of liver stage parasite viability (luciferase); higher = more inhibition; conditions: 5 µM; 48 h
Method: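 Single-concentration screen of the MMV Pandemic Response Box. P. falciparum NF54 asexual blood stages: pLDH assay, 72 h at 37 °C, 2 and 20 µM, n=2. Stage IV/V gametocytes (NF54): luciferase reporter (NF54-Pfs16-GFP-Luc, 48 h), ATP bioluminescence (24 h) and PrestoBlue (48 h) at 1 and 5 µM, n=1. P. berghei liver stage (luciferase in HepG2-A16-CD81, 48 h post infection) at 5 µM, n=4. All normalised to DMSO and kill controls as % inhibition.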
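Throughout, for % inhibition of HepG2 viability (CellTiter-Glo): HepG2-A16-CD81 hepatoma cells plated as in the liver-stage assay but without sporozoites, with DMSO wells as negative and 25 µM puromycin as positive control.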

Row | Structure (SMILES) | % viability of CHO cells ([1]; 2 µM) [%] | % viability of CHO cells ([1]; 20 µM) [%] | % inhibition of HepG2 viability [2] [%] | % inhibition of gametocyte viability ([3]; 1 µM) [%] | % inhibition of gametocyte viability ([3]; 5 µM) [%] | % inhibition of asexual blood stage proliferation ([4]; 2 µM) [%] | % inhibition of asexual blood stage proliferation ([4]; 20 µM) [%] | % inhibition of gametocyte viability ([5]; 1 µM) [%] | % inhibition of gametocyte viability ([5]; 5 µM) [%] | % inhibition of gametocyte viability ([6]; 1 µM) [%] | % inhibition of gametocyte viability ([6]; 5 µM) [%] | % inhibition of liver stage parasite viability [7] [%]
1 | OC1O[C@H](CSc2ccc(F)cc2)[C@@H](O)[C@H]1O (some centres undefined) | 84.4 | -2.31 | -4.06 | < 0 | 18.7 | 91.2 | 90.9 | < 0 | < 0 | < 0 | 0.415 | 31.6
2 | COCCn1cnc2c(=O)[nH]c(Nc3ccccc3)nc21 | 103 | 63.9 | 5.25 | < 0 | 0.985 | 28.3 | 62.8 | 7.08 | 5.85 | 14.5 | 5.09 | 7.54
3 | O=C(Nc1nnc(-c2ccccc2)o1)c1ccc(F)cc1 | 88.3 | 114 | 8.93 | 8.12 | < 0 | 52.8 | 61.2 | < 0 | < 0 | < 0 | < 0 | 53.8
4 | CCn1cc(C(=O)O)c(=O)c2cc(F)c(N3CCNC(C)C3)c(F)c21 (centres undefined) | 104 | 102 | 0.454 | 34.9 | 43.8 | 36.8 | 28.9 | < 0 | < 0 | < 0 | < 0 | 22.1
5 | COc1ccc(CNC(=O)C2CCN([C@H](C)c3cccc4ccccc34)CC2)cc1 | 128 | 70.1 | 0.399 | < 0 | 11 | 79.1 | 64.2 | 8.45 | 8.31 | 12.8 | < 0 | 19.6
6 | Nc1nc(O)ncc1F | 118 | 21.7 | 0.135 | 3.77 | < 0 | -11 | -2.89 | < 0 | < 0 | < 0 | < 0 | 7.9
7 | c1ccc(-c2nnc3c4ccccc4c(N4CCNCC4)nn23)cc1 | 101 | 91.4 | 10.4 | 27.8 | 50.3 | 3.14 | 69.2 | < 0 | 0.889 | < 0 | 11.9 | 7.03
8 | Cc1ncc([N+](=O)[O-])n1CC(C)O (centres undefined) | 92.2 | 87.1 | 7.14 | 7.95 | 28.2 | 42.5 | 65.1 | 4.81 | < 0 | 8.84 | 10 | 13.9
9 | CCc1cc(CCC(=O)Nc2ccccc2O)c(=O)[nH]c1C | 90.7 | 106 | 0.672 | 5.05 | 16.3 | -8.67 | 47.7 | < 0 | < 0 | < 0 | < 0 | 17.8
10 | COc1ccc(SC(=O)N[C@H](CCC(=O)O)C(=O)O)cc1 | 114 | 122 | 3.46 | < 0 | 58.8 | 58.1 | 103 | < 0 | 6.16 | 23.9 | 62.8 | 19.9
11 | CCCCCOc1ccc(/C=C2\Oc3c(ccc(O)c3O)C2=O)c(O)c1 | 123 | 127 | 3.16 | < 0 | < 0 | 2.75 | 90.6 | < 0 | < 0 | < 0 | < 0 | 15.2
12 | CCc1nc(N)nc(N)c1C#CCc1ccccc1 | 105 | 92.5 | 5.43 | 1.8 | < 0 | 66 | 97.2 | < 0 | < 0 | 5.41 | < 0 | 76.9
13 | Fc1ccc2c(/C=C/c3cccnc3)c[nH]c2c1 | 107 | 117 | 0.955 | < 0 | 6.61 | 4.51 | 61.2 | < 0 | < 0 | < 0 | < 0 | -23.8
14 | COc1cc(NCc2ccc3nc(N)nc(N)c3c2C)cc(OC)c1OC | 109 | 47.7 | 17.2 | < 0 | < 0 | 40.8 | 88.6 | < 0 | < 0 | < 0 | < 0 | 69.1
15 | CCOc1ccc(/C=N/NC(=O)C2CC2c2ccc(C(C)(C)C)cc2)cc1OCC (centres undefined) | 96.4 | 63.6 | -8.74 | < 0 | 1.6 | 18.7 | 37.8 | < 0 | < 0 | 17.9 | < 0 | 11.3
16 | O=S(=O)(Nc1ccc(-n2cccc2)cc1)c1ccc(Cl)c(Cl)c1 | 95 | 90.4 | -0.822 | < 0 | < 0 | 6.75 | 24 | < 0 | < 0 | < 0 | < 0 | 38
17 | CN1c2ccc(Cl)cc2N(c2ccccc2)C(=O)c2cn(Cc3ccc(CN4CCOCC4)cc3)nc21 | 90.9 | 69.1 | -4.81 | 18.2 | 30.1 | 0.489 | 23.7 | 0.0957 | < 0 | 15.5 | 0.583 | 38.6
